One experiment can be described thus: EMT-state selective cytotoxicity in co-culture – imaging, PC-3E GFP, TEM4-18 mCherry, primary screen (AID 1345086).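 Note: cells exposed to compound for 72 h before imaging.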 The note with it: PC-3E GFP / TEM4-18 mCherry co-culture, imaging cell counts; measured here: epithelial PC-3E GFP cell survival; at 1 µM.
`C[C@@H]1C[C@@H](O)[C@@H](O)CO1` registered a normalised cell number of 0.91.
As to `CCCc1oc(=O)cc(OC)c1CO`, the normalised cell number is 1.2.
`COc1c(F)c(F)cc2c(=O)c(C(=O)NO)cn(C3CC3)c12` yielded a normalised cell number of 0.97.

Still in this experiment, the particulars now being: PC-3E GFP / TEM4-18 mCherry co-culture, imaging cell counts; measured here: mesenchymal TEM4-18 mCherry cell survival; at 1 µM.
`COc1cc2c(cc1OC)Cc1cc(OC)c(OC)cc1Cc1cc(OC)c(OC)cc1C2` returned a normalised cell number of 1.04.
On the same count and under the same terms, under `CC1(C)C[C@H]2[C@@]1(O)[C@@H](O)C[C@]1(C)[C@H](O)C=C[C@]21CO` stands 1.07; under `C/C=C/C1=CC(=O)[C@H](O)[C@H]1O`, 1.07; under `C[C@@H]1O[C@@H](O[C@H]2[C@@H](Oc3cc(O)c4c(c3)O[C@H](c3ccc(O)cc3)CC4=O)O[C@H](CO)[C@@H](O)[C@@H]2O)[C@H](O)[C@H](O)[C@H]1O`, 1.04.
For `CC(=O)OC1CC(C)OC(=O)CCC(O)CC1=O` (stereo not drawn), the normalised cell number is 0.96.
With `C[C@H]1[C@H](C)CC[C@]2(C(=O)O)CC[C@]3(C)C(=CCC4[C@@]5(C)C[C@@H](O)[C@H](O)[C@@](C)(CO)C5[C@H](O)C[C@]43C)[C@H]12` (stereo partly drawn), the normalised cell number is 1.17.
`O=S(=O)([O-])OC[C@H]1O[C@@](COS(=O)(=O)[O-])(O[C@H]2O[C@H](COS(=O)(=O)[O-])[C@@H](OS(=O)(=O)[O-])[C@H](OS(=O)(=O)[O-])[C@H]2OS(=O)(=O)[O-])[C@@H](OS(=O)(=O)[O-])[C@@H]1OS(=O)(=O)[O-].[Al+3].[Na+].[Na+].[O-2].[O-2].[OH-]` registered a normalised cell number of 0.93.
Compound `CC(C)=CCC/C(C)=C\CC1=C(C)C(=O)c2ccccc2C1=O` returned a normalised cell number of 1.09.
In the case of `COC(=O)CNC(=O)c1ccc([C@H](O)c2ccccc2)cn1`, the normalised cell number is 0.87.
Regarding `CC(C)c1c(O)ccc2c1CCC1C(C)(C)CCC[C@]21C` (stereo partly drawn), the normalised cell number turned out to be 1.07.
On the same count and under the same terms, under `CN(C)c1cccc2c(S(N)(=O)=O)cccc12` stands 1.16; under `COc1cc(OC)c2c(=O)c(OC)c(-c3ccccc3)oc2c1`, 1.13; under `Cc1cccc(CN2CCN(C(c3ccccc3)c3ccc(Cl)c(C)c3)CC2)c1` (stereo not drawn), 0.97.
The same measure, in the same setting: with `O=C1CC[C@]23/C=C/C(=O)NCCCCNCCCNC(=O)/C=C/c4ccc(c2c4)O[C@@H]3C1` the figure was 0.89; with `Nc1ccc2ccccc2c1S(=O)(=O)O`, 0.97.
For `O=C(N[C@@H](Cc1ccc(O)cc1)C(=O)O)OCc1ccccc1`, the normalised cell number amounted to 1.04.
On the same count and under the same terms, under `CC(=O)OC[C@@]1(O)C[C@@]23CCC4c5ccoc5CC[C@]4(C)C2CC[C@@H]1C3` (stereo partly drawn) stands 0.88; under `COc1c(N2CC[C@@H](CN)C2)c(F)cc2c(=O)c(C(=O)NO)cn(C3CC3)c12`, 1.15.
Same read-out and setting: with `O=C[C@H](O)[C@@H](O)[C@H](O)CO` the figure was 0.97; with `COC1=CC(=O)C[C@@H](C)[C@]12Cc1c(Cl)c(OC)cc(OC)c1C2=O`, 1.01.
Still for that read-out and setting: with `O=c1cc(-c2ccccc2)oc2cc(O)ccc12` the figure was 0.97.
Take `C=CC(C)(C)c1cccc2[nH]c3c(c12)C[C@@H]1CC[C@@]2(O)C4=CC(=O)[C@@H]5O[C@@]4(CC[C@]2(C)[C@@]31C)CC5(C)C`: the normalised cell number was 1.11.
Same read-out and setting: with `OC[C@H]1O[C@H](OC[C@H]2O[C@@H](O)[C@H](O)[C@@H](O)[C@@H]2O)[C@H](O)[C@@H](O)[C@H]1O` the figure was 0.91.
On the same count and under the same terms, under `Cc1c(O)c(O)cc2oc3cc(O)cc(O)c3c(=O)c12` stands 1.12; under `OCC1O[C@H](O[C@H]2OC(CO)[C@@H](O)[C@@H](O)C2O)C(O)[C@H](O)[C@@H]1O` (stereo partly drawn), 1.13; under `C[C@H]1C[C@H](O)[C@H]2[C@@H](C=C[C@@](C)(O)[C@]2(C)C(=O)CCO)C1`, 0.3.
On to `CC(C)CC1C(=O)OC(C(C)C)C(=O)N(C)C(C(C)C)C(=O)OC(C(C)C)C(=O)N(C)C(C(C)C)C(=O)OC(C(C)C)C(=O)N1C` (stereo not drawn), for which the normalised cell number came out at 1.15.
Take `COC(=O)[C@]12Oc3c(c(O)cc4c3C3C=C[C@]5(C4)C(=C(O)c4c(O)cc(C)cc4[C@@H]5OC(C)=O)C3=O)C(O)=C1C(=O)C=C[C@@H]2O`: the normalised cell number was 0.86.
For `OCc1cc(Br)ccc1Cl`, the normalised cell number stood at 1.14.
The same measure, in the same setting: under `C[C@H](Oc1ccc(Oc2ccc3ncc(Cl)nc3c2)cc1)C(=O)O` stands 1.18; under `NC(CSCSCC(N)C(=O)O)C(=O)O` (stereo not drawn), 1.08; under `COc1cc([C@@]2(C)[C@@H]3[C@@H](C)CCC[C@@H]3C=C[C@@H]2C)oc(=O)c1C=O`, 0.98.
On the same count and under the same terms, under `CC[C@H](C)/C=C/C1=CC2=C(Cl)C(=O)[C@@]3(C)OC(=O)C(C(=O)[C@@H](C)[C@@H](C)O)=C3C2=CO1` stands 0.91; under `CC[C@@H](C)CC(=O)N1C(=S)O[C@@H]2Cc3ccccc3[C@@H]21`, 1.05; under `CCN(Cc1cccc(S(=O)(=O)O)c1)c1cccc(C(=C2C=CC(=[N+](CC)Cc3cccc(S(=O)(=O)O)c3)C=C2)c2ccc(O)cc2S(=O)(=O)[O-])c1`, 1.11.
Same read-out and setting: under `[N-]=[N+]=NC1[C@@H](O)C2OC(c3ccccc3)OCC2O[C@@H]1Sc1ccccc1` (stereo partly drawn) stands 1.04; under `O=C1NCC[C@@H]1Oc1ccc(Oc2cnc3ccc(Cl)cc3n2)cc1`, 0.76; under `C[C@@H]1C[C@@H](O)[C@@H](O)CO1`, 0.96.
Regarding `CCCc1oc(=O)cc(OC)c1CO`, the normalised cell number was 1.03.
The same measure, in the same setting: under `COc1c(F)c(F)cc2c(=O)c(C(=O)NO)cn(C3CC3)c12` stands 1.04.

The record behind these values is PubChem BioAssay.
